Assays:
Assay in all cases: DAPPL (digital affinity profiling via proximity ligation, sequencing); 10 mM Tris-HCl pH 7.5, 50 mM NaCl, 1 mM DTT, 4% glycerol, room temperature, 30 min; GST-TFs on glutathione beads, 16-mer random dsDNA library, 0.1% formaldehyde crosslink after washing; high values mean tight binding
FLI1 = target: T1, FLI1 (Homo sapiens, UniProt Q01543 1-452); conditions: protein: recombinant; tags: N-terminal GST; dsDNA, one strand shown
T1 sequence: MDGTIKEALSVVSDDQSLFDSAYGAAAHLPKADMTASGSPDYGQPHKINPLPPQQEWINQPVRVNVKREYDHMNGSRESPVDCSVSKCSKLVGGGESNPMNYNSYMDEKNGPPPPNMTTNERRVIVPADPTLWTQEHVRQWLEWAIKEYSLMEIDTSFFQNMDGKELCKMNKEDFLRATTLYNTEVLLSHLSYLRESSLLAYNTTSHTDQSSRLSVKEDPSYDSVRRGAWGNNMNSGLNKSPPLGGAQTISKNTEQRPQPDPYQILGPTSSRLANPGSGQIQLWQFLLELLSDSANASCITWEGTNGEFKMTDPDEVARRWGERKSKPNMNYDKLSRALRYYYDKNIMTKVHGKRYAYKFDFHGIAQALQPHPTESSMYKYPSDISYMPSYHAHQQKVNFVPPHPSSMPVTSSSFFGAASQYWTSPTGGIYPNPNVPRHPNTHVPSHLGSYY
Summary of the method: (§1)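 Beads coated with glutathione captured GST-fused human transcription factors that had been expressed in yeast, and the factors were then given DNA barcodes and pooled with a tag-only sample. The pools were incubated with 200 nmole of a random double-stranded 16-mer DNA library in Tris/NaCl/DTT/glycerol buffer for 30 min at room temperature, washed, crosslinked with 0.1% formaldehyde and proximity-ligated with BsaI/T4 ligase at 37 °C for 1 h. PCR amplification and Illumina NextSeq500 sequencing came last. Binding signal is each hexamer's read frequency for a factor divided by its frequency for the tag-only sample.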

GABPA = target: T2, GABPA (Homo sapiens, UniProt Q06546 1-454); conditions: protein: recombinant; tags: N-terminal GST; dsDNA, one strand shown
T2 sequence: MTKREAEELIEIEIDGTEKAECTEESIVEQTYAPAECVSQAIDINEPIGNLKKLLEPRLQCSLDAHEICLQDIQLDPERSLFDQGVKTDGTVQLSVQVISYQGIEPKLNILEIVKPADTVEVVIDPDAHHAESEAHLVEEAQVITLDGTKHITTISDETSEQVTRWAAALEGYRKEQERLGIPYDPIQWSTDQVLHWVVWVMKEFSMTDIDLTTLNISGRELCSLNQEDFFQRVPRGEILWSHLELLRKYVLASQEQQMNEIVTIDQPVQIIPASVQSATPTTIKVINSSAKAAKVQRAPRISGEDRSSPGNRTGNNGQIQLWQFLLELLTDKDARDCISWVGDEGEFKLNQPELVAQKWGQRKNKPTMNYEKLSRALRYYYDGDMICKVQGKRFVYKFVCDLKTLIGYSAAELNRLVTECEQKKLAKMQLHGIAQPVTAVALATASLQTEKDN
Summary of the method: as §1

ERG = target: T3, ERG (Homo sapiens, UniProt P11308 1-479); conditions: protein: recombinant; tags: N-terminal GST; dsDNA, one strand shown
T3 sequence: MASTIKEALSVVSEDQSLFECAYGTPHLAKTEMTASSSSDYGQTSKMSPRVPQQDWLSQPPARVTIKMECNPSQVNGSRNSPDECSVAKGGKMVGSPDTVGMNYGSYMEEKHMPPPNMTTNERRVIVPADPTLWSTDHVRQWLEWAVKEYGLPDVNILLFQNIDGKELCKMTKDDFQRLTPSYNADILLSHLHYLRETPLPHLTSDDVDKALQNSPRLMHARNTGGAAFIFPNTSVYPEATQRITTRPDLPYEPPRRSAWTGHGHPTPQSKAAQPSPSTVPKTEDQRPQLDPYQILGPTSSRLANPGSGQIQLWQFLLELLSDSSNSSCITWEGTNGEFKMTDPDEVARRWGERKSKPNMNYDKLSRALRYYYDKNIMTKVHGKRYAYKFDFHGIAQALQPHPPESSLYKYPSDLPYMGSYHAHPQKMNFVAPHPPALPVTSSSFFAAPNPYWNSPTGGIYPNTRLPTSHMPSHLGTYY
Summary of the method: as §1

ELF1 = ELF1 (Homo sapiens, UniProt P32519 1-619); conditions: protein: recombinant; tags: N-terminal GST; dsDNA, one strand shown
Chain of ELF1 (P32519 whole entry): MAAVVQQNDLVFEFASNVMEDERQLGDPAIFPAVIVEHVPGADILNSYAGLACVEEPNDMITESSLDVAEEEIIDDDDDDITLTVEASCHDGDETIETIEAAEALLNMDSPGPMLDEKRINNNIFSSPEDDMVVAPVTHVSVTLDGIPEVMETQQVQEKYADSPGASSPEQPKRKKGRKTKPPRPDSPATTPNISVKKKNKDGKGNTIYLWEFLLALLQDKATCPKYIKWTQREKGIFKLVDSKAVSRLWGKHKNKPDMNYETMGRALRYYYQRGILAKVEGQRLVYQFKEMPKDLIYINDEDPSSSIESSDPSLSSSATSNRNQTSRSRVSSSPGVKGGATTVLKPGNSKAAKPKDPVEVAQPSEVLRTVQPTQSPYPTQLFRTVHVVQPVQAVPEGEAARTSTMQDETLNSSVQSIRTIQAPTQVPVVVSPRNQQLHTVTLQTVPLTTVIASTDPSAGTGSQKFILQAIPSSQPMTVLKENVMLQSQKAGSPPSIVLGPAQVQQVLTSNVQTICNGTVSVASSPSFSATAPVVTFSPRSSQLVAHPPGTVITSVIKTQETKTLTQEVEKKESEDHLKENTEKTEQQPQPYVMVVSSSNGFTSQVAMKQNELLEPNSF
Summary of the method: as §1

SPIB = SPIB (Homo sapiens, UniProt Q01892 1-262); conditions: protein: recombinant; tags: N-terminal GST; dsDNA, one strand shown
Chain of SPIB (Q01892 whole entry): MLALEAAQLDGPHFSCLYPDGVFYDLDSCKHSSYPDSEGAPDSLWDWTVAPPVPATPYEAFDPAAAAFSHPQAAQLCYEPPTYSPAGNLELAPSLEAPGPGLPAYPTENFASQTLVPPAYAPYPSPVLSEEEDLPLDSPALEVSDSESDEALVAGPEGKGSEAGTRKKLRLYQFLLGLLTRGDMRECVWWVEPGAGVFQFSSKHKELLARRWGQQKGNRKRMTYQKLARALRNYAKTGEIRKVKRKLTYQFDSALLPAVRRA
Summary of the method: as §1

ELK3 = target: T4, ELK3 (Homo sapiens, UniProt P41970 1-407); conditions: protein: recombinant; tags: N-terminal GST; dsDNA, one strand shown
T4 sequence: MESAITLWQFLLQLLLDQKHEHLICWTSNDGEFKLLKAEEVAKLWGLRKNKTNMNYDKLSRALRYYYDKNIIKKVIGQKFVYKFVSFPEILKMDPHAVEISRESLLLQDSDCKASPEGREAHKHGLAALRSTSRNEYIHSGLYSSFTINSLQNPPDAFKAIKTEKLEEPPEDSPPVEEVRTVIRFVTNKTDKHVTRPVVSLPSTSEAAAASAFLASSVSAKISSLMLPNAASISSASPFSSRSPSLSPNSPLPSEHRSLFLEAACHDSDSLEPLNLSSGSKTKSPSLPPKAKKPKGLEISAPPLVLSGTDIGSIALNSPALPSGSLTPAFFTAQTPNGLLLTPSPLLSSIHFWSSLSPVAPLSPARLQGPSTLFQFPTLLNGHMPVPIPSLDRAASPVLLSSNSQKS
Summary of the method: as §1

ETV5 = ETV5 (Homo sapiens, UniProt P41161 1-510); conditions: protein: recombinant; tags: N-terminal GST; dsDNA, one strand shown
Chain of ETV5 (P41161 whole entry): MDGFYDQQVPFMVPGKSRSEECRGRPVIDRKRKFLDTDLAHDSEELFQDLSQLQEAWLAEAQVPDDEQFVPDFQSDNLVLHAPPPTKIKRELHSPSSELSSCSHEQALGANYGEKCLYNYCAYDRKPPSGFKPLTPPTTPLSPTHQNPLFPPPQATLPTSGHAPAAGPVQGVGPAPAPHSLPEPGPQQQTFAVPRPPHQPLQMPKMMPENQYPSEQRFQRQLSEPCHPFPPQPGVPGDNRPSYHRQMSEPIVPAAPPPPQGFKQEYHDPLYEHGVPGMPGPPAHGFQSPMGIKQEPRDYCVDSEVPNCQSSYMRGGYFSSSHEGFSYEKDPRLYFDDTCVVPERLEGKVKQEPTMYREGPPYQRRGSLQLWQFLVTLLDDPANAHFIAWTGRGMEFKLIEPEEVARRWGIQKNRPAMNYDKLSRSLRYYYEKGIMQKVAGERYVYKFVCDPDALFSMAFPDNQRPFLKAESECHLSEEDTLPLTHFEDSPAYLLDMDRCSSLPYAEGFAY
Summary of the method: as §1

HSF1 = HSF1 (Homo sapiens, UniProt Q00613 1-529); conditions: protein: recombinant; tags: N-terminal GST; chain copies: 3; dsDNA, one strand shown
Chain of HSF1 (Q00613 whole entry): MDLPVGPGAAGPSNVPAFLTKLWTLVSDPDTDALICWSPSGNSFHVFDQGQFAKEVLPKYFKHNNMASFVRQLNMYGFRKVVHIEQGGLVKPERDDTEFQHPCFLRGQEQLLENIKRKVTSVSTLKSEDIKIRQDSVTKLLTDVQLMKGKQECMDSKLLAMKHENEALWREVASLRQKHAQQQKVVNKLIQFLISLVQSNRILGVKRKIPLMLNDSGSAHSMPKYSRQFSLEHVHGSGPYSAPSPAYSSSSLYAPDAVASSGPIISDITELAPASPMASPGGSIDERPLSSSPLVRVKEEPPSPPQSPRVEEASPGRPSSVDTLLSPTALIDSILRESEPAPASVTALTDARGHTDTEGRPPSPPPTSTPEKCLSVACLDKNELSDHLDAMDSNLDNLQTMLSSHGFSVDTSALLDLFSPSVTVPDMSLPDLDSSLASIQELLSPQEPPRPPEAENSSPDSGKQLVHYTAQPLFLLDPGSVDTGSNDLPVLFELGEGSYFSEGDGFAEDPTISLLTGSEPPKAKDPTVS
Summary of the method: as §1

SPIC = target: T5, SPIC (Homo sapiens, UniProt Q8N5J4 1-248); conditions: protein: recombinant; tags: N-terminal GST; dsDNA, one strand shown
T5 sequence: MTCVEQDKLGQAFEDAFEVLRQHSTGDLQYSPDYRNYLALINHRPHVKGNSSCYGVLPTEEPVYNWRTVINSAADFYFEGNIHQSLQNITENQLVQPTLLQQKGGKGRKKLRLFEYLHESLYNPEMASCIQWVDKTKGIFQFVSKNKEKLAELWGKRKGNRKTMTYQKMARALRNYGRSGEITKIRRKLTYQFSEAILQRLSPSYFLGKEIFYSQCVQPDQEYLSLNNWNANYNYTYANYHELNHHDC
Summary of the method: as §1

ELF4 = ELF4 (Homo sapiens, UniProt Q99607 1-663); conditions: protein: recombinant; tags: N-terminal GST; dsDNA, one strand shown
Chain of ELF4 (Q99607 whole entry): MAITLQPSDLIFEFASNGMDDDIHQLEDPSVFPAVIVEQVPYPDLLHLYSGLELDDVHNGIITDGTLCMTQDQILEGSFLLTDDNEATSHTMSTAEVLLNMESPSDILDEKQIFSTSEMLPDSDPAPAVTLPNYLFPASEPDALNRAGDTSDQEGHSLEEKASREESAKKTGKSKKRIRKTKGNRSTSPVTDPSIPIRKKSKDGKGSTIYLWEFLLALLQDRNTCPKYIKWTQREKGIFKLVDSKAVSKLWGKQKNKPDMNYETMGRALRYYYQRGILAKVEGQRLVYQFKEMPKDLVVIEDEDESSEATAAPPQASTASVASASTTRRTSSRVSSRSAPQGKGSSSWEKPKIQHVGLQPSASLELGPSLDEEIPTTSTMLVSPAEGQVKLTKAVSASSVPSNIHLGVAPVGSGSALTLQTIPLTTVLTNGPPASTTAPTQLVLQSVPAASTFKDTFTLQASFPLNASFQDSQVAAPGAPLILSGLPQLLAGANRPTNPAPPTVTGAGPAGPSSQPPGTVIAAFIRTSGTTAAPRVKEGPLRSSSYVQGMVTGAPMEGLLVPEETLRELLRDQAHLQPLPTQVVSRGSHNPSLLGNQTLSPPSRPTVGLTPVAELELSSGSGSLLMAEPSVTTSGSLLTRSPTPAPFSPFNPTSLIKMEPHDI
Summary of the method: as §1

ETV2 = target: T6, ETV2 (Homo sapiens, UniProt O00321 1-342); conditions: protein: recombinant; tags: N-terminal GST; dsDNA, one strand shown
T6 sequence: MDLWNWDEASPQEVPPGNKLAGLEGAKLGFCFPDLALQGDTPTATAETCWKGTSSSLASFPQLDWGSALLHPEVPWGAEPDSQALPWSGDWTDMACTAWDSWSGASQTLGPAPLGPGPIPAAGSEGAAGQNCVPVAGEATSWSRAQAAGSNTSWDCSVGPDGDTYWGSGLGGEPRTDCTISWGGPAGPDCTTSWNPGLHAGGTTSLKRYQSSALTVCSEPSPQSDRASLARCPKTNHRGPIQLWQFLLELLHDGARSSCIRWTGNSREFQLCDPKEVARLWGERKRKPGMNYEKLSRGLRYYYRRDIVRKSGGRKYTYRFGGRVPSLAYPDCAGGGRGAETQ
Summary of the method: as §1

ELF3 = target: T7, ELF3 (Homo sapiens, UniProt P78545 1-371); conditions: protein: recombinant; tags: N-terminal GST; dsDNA, one strand shown
T7 sequence: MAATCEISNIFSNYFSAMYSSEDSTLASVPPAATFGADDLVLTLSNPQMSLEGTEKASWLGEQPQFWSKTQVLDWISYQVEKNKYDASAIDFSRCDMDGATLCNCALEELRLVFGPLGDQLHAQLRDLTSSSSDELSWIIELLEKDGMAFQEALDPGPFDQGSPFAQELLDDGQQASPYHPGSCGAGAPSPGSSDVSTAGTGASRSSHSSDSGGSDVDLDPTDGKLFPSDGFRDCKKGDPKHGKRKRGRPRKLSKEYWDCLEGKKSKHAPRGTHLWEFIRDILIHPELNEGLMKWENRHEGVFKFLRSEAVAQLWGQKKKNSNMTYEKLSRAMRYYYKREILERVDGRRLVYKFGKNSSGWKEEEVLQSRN
Summary of the method: as §1

CRX = CRX (Homo sapiens, UniProt O43186 1-299); conditions: protein: recombinant; tags: N-terminal GST; dsDNA, one strand shown
Chain of CRX (O43186 whole entry): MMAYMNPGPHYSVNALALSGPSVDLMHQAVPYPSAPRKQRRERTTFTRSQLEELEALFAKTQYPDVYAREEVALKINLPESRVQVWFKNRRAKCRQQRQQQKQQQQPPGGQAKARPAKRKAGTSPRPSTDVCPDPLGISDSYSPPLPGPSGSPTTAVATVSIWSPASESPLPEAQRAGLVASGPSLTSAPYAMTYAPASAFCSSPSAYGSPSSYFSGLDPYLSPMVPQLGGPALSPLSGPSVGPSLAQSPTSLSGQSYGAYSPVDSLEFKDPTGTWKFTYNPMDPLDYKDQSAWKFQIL
Summary of the method: as §1

ELK1 = target: T8, ELK1 (Homo sapiens, UniProt P19419 1-428); conditions: protein: recombinant; tags: N-terminal GST; dsDNA, one strand shown
T8 sequence: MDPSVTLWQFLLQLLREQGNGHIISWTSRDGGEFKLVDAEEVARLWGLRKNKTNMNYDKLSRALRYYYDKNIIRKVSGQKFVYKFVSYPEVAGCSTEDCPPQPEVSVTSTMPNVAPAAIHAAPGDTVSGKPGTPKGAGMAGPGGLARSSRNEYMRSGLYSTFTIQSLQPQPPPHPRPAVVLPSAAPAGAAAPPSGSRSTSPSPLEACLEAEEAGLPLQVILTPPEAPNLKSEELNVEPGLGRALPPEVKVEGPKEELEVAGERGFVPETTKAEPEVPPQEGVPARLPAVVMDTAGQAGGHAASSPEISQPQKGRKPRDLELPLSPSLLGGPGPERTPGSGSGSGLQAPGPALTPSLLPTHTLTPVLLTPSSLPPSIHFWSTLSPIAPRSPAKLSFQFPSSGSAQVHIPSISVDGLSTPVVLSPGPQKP
Summary of the method: as §1

EHF = target: T9, EHF (Homo sapiens, UniProt Q9NZC4 1-300); conditions: protein: recombinant; tags: N-terminal GST; dsDNA, one strand shown
T9 sequence: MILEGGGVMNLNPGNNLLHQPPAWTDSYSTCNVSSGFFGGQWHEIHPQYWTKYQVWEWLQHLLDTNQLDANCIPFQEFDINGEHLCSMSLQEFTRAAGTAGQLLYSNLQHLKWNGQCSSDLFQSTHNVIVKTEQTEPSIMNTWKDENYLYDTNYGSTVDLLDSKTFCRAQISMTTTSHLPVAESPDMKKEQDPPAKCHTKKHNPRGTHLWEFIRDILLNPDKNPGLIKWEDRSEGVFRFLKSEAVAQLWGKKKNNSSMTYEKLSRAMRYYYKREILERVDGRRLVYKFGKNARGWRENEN
Summary of the method: as §1

SPI1 = SPI1 (Homo sapiens, UniProt P17947 1-270); conditions: protein: recombinant; tags: N-terminal GST; dsDNA, one strand shown
Summary of the method: as §1

ETV1 = ETV1 (Homo sapiens, UniProt P50549 1-477); conditions: protein: recombinant; tags: N-terminal GST; dsDNA, one strand shown
Chain of ETV1 (P50549 whole entry): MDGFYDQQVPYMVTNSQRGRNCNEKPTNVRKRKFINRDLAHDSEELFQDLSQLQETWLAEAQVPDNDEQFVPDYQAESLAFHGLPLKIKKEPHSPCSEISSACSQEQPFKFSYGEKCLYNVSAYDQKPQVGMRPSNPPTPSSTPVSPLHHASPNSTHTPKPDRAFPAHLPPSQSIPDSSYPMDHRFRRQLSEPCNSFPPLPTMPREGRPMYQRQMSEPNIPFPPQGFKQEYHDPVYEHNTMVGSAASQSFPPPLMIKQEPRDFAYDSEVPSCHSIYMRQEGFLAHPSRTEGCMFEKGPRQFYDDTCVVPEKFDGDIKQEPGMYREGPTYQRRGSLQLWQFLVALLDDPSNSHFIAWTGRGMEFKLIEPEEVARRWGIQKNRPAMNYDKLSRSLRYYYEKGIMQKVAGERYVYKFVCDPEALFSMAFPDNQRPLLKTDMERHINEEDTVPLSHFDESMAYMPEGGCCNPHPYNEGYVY
Summary of the method: as §1

Sequence | binding signal (FLI1) | binding signal (GABPA) | binding signal (ERG) | binding signal (ELF1) | binding signal (SPIB) | binding signal (ELK3) | binding signal (ETV5) | binding signal (HSF1) | binding signal (SPIC) | binding signal (ELF4) | binding signal (ETV2) | binding signal (ELF3) | binding signal (CRX) | binding signal (ELK1) | binding signal (EHF) | binding signal (SPI1) | binding signal (ETV1)
TCTAGG | 1.12 fold enrichment (6-mer frequency, TF over GST control) | 1.1 fold enrichment (6-mer frequency, TF over GST control) | 1.02 fold enrichment (6-mer frequency, TF over GST control) | 1.05 fold enrichment (6-mer frequency, TF over GST control) | 1.11 fold enrichment (6-mer frequency, TF over GST control) | 1.07 fold enrichment (6-mer frequency, TF over GST control) | 1.05 fold enrichment (6-mer frequency, TF over GST control) | 1.7 fold enrichment (6-mer frequency, TF over GST control) | 1.24 fold enrichment (6-mer frequency, TF over GST control) | 1.13 fold enrichment (6-mer frequency, TF over GST control) | 1.11 fold enrichment (6-mer frequency, TF over GST control) | 1.07 fold enrichment (6-mer frequency, TF over GST control) | 1.27 fold enrichment (6-mer frequency, TF over GST control) | – | – | – | –
TAGTCT | 1.09 fold enrichment (6-mer frequency, TF over GST control) | 1.21 fold enrichment (6-mer frequency, TF over GST control) | 1.08 fold enrichment (6-mer frequency, TF over GST control) | 1.07 fold enrichment (6-mer frequency, TF over GST control) | – | – | 1.01 fold enrichment (6-mer frequency, TF over GST control) | 1.4 fold enrichment (6-mer frequency, TF over GST control) | 1.05 fold enrichment (6-mer frequency, TF over GST control) | 1.03 fold enrichment (6-mer frequency, TF over GST control) | – | 1.14 fold enrichment (6-mer frequency, TF over GST control) | 1.4 fold enrichment (6-mer frequency, TF over GST control) | 1.07 fold enrichment (6-mer frequency, TF over GST control) | 1.05 fold enrichment (6-mer frequency, TF over GST control) | 1.07 fold enrichment (6-mer frequency, TF over GST control) | 1.01 fold enrichment (6-mer frequency, TF over GST control)

From PMC7862700, “An all-to-all approach to the identification of sequence-specific readers for epigenetic DNA modifications on cytosine”
